# Article PMC7862700, “An all-to-all approach to the identification of sequence-specific readers for epigenetic DNA modifications on cytosine”
# Columns and labels:
# Assay in all cases: DAPPL (digital affinity profiling via proximity ligation, sequencing); 10 mM Tris-HCl pH 7.5, 50 mM NaCl, 1 mM DTT, 4% glycerol, room temperature, 30 min; GST-TFs on glutathione beads, 16-mer random dsDNA library, 0.1% formaldehyde crosslink after washing; high values mean tight binding
# FLI1 = target: T1, FLI1 (Homo sapiens, UniProt Q01543 1-452); conditions: protein: recombinant; tags: N-terminal GST; dsDNA, one strand shown
# T1 sequence: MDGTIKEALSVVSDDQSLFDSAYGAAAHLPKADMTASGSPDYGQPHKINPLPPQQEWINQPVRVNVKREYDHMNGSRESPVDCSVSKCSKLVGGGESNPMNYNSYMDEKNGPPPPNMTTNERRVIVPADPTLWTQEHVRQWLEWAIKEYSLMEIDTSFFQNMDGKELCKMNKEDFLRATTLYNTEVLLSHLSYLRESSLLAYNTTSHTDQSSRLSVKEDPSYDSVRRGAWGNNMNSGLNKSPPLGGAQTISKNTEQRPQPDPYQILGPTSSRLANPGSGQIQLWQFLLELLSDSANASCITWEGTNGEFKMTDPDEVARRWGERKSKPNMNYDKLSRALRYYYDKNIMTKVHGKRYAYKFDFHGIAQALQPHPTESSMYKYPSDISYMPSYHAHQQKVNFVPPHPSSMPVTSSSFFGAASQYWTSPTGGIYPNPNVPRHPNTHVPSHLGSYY
# Method in brief: (§1)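 A tag-only sample was pooled with DNA-barcoded human transcription factors that had been expressed in yeast as GST fusions and captured on glutathione beads. The pools were incubated for 30 min at room temperature with 200 nmole of a random double-stranded 16-mer DNA library in Tris/NaCl/DTT/glycerol buffer, then washed, crosslinked with 0.1% formaldehyde, proximity-ligated (BsaI/T4 ligase, 1 h, 37 °C), PCR-amplified and sequenced on an Illumina NextSeq500. Binding signal is each hexamer's read frequency for a factor divided by its frequency for the tag-only sample.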
# ELK1 = target: T2, ELK1 (Homo sapiens, UniProt P19419 1-428); conditions: protein: recombinant; tags: N-terminal GST; dsDNA, one strand shown
# T2 sequence: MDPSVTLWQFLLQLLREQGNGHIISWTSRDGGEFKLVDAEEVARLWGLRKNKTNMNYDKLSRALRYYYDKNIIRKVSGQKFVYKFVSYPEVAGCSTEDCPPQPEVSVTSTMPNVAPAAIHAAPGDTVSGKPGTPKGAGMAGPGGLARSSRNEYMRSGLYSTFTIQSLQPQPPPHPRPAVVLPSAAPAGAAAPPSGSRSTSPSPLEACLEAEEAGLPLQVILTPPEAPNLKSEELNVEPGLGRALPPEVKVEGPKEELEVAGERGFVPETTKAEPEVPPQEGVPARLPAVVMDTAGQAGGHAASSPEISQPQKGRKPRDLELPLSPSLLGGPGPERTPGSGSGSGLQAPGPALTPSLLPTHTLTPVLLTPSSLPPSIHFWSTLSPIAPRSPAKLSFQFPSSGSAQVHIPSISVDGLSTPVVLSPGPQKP
# Method in brief: as §1
# GABPA = target: T3, GABPA (Homo sapiens, UniProt Q06546 1-454); conditions: protein: recombinant; tags: N-terminal GST; dsDNA, one strand shown
# T3 sequence: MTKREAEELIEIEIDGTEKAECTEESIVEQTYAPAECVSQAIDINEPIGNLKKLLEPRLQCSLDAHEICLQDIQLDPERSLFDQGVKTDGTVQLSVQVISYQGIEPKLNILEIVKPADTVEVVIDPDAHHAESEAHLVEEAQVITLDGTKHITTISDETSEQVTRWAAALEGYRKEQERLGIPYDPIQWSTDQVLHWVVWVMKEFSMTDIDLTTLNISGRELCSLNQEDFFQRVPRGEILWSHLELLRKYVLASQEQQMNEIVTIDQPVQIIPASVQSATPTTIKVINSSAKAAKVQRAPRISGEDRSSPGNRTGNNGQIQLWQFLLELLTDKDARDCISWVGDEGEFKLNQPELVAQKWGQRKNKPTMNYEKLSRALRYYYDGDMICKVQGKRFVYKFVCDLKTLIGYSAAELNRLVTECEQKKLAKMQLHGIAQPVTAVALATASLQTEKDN
# Method in brief: as §1
# ERG = target: T4, ERG (Homo sapiens, UniProt P11308 1-479); conditions: protein: recombinant; tags: N-terminal GST; dsDNA, one strand shown
# T4 sequence: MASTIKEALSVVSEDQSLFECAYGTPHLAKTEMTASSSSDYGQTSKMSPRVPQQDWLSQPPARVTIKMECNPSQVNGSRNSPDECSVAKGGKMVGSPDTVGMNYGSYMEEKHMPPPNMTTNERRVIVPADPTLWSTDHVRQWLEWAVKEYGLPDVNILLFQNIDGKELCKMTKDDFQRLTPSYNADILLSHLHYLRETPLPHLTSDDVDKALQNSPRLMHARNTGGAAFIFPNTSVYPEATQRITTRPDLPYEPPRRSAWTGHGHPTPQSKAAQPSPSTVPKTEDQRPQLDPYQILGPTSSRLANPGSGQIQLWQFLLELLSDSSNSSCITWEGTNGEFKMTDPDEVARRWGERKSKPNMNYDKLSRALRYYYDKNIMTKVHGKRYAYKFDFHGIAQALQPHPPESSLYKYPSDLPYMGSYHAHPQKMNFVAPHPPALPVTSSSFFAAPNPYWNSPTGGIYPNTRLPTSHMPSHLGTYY
# Method in brief: as §1
# ELF1 = ELF1 (Homo sapiens, UniProt P32519 1-619); conditions: protein: recombinant; tags: N-terminal GST; dsDNA, one strand shown
# Chain of ELF1 (P32519 whole entry): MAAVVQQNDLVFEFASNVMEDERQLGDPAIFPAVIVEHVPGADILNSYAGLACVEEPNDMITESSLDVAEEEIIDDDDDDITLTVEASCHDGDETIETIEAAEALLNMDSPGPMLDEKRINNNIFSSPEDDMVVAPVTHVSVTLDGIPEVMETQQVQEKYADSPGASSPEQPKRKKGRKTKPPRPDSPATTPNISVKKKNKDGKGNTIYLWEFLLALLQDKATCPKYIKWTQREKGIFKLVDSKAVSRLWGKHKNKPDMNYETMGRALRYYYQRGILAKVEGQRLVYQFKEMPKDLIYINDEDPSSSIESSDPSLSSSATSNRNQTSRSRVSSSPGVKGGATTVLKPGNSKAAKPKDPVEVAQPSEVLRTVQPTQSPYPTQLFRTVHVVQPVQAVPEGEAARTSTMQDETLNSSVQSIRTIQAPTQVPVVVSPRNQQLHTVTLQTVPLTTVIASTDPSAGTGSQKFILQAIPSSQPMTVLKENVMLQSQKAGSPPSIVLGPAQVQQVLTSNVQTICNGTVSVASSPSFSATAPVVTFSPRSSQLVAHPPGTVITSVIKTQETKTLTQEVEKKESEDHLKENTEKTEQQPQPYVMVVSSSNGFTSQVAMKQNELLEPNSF
# Method in brief: as §1
# EHF = target: T5, EHF (Homo sapiens, UniProt Q9NZC4 1-300); conditions: protein: recombinant; tags: N-terminal GST; dsDNA, one strand shown
# T5 sequence: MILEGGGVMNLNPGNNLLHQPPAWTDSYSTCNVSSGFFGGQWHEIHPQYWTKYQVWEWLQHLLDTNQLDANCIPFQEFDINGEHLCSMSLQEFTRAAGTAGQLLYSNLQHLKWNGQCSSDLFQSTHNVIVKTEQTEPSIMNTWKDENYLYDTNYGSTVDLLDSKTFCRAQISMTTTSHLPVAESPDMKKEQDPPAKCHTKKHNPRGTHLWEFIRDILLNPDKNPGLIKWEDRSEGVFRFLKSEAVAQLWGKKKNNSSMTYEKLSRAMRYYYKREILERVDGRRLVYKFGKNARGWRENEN
# Method in brief: as §1
# SPI1 = SPI1 (Homo sapiens, UniProt P17947 1-270); conditions: protein: recombinant; tags: N-terminal GST; dsDNA, one strand shown
# Method in brief: as §1
# SPIB = SPIB (Homo sapiens, UniProt Q01892 1-262); conditions: protein: recombinant; tags: N-terminal GST; dsDNA, one strand shown
# Chain of SPIB (Q01892 whole entry): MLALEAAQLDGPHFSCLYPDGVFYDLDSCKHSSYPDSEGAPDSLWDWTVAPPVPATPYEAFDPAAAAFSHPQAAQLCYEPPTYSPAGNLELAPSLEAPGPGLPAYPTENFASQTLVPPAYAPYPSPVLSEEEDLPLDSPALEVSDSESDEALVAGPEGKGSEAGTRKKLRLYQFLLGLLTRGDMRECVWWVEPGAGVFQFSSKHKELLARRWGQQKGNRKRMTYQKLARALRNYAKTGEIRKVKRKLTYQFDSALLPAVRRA
# Method in brief: as §1
# ELK3 = target: T6, ELK3 (Homo sapiens, UniProt P41970 1-407); conditions: protein: recombinant; tags: N-terminal GST; dsDNA, one strand shown
# T6 sequence: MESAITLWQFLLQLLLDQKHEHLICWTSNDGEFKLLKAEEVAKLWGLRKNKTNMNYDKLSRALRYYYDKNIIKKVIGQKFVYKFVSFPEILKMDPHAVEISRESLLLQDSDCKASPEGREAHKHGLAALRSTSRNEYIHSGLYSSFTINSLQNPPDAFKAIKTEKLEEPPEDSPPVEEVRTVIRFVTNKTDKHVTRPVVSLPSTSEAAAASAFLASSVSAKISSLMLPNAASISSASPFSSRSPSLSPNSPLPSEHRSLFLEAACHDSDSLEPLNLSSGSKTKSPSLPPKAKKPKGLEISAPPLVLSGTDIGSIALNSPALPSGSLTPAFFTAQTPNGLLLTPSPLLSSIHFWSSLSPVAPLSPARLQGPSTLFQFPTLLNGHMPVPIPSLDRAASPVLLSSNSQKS
# Method in brief: as §1
# FEV = target: T7, FEV (Homo sapiens, UniProt Q99581 1-238); conditions: protein: recombinant; tags: N-terminal GST; dsDNA, one strand shown
# T7 sequence: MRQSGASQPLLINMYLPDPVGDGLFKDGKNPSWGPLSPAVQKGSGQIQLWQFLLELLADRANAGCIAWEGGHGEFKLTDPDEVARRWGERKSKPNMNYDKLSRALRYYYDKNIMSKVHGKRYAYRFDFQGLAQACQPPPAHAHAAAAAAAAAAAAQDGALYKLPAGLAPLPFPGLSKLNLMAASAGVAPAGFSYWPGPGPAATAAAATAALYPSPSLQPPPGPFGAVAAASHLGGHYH
# Method in brief: as §1
# ETV5 = ETV5 (Homo sapiens, UniProt P41161 1-510); conditions: protein: recombinant; tags: N-terminal GST; dsDNA, one strand shown
# Chain of ETV5 (P41161 whole entry): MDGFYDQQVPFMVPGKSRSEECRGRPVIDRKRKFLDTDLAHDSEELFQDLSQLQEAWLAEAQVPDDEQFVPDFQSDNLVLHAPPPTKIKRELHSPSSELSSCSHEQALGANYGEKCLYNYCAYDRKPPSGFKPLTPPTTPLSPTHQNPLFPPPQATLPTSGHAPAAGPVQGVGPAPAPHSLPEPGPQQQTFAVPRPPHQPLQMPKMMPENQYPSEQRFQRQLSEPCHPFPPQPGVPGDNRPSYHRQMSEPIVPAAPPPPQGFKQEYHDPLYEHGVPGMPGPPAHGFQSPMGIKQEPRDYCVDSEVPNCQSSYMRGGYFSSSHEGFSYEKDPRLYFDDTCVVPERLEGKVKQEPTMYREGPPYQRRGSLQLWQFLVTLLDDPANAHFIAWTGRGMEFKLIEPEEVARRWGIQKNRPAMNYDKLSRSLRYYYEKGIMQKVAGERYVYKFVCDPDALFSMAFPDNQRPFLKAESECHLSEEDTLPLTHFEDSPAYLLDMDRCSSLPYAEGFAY
# Method in brief: as §1
# HSF1 = HSF1 (Homo sapiens, UniProt Q00613 1-529); conditions: protein: recombinant; tags: N-terminal GST; chain copies: 3; dsDNA, one strand shown
# Chain of HSF1 (Q00613 whole entry): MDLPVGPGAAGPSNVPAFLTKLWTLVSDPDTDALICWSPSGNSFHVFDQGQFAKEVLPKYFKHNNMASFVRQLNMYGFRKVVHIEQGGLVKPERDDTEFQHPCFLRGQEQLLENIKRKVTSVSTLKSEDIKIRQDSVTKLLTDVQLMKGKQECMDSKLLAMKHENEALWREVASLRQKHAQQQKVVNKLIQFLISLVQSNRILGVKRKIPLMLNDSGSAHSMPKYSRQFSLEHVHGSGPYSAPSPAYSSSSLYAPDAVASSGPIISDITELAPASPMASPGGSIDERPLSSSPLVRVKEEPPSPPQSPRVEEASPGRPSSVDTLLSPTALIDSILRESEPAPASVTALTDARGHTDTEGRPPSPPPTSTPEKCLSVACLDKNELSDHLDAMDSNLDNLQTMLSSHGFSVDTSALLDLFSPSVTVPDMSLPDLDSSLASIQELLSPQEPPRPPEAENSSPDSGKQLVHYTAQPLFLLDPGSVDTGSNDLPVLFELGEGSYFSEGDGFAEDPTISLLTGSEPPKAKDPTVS
# Method in brief: as §1
# SPIC = target: T8, SPIC (Homo sapiens, UniProt Q8N5J4 1-248); conditions: protein: recombinant; tags: N-terminal GST; dsDNA, one strand shown
# T8 sequence: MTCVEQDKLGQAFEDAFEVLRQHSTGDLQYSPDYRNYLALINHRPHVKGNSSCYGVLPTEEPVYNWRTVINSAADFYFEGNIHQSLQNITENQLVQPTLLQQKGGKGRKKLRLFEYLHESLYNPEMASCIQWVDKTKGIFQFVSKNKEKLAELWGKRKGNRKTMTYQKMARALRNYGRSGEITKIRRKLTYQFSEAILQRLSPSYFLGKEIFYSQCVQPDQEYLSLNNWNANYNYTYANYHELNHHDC
# Method in brief: as §1
# ELF4 = ELF4 (Homo sapiens, UniProt Q99607 1-663); conditions: protein: recombinant; tags: N-terminal GST; dsDNA, one strand shown
# Chain of ELF4 (Q99607 whole entry): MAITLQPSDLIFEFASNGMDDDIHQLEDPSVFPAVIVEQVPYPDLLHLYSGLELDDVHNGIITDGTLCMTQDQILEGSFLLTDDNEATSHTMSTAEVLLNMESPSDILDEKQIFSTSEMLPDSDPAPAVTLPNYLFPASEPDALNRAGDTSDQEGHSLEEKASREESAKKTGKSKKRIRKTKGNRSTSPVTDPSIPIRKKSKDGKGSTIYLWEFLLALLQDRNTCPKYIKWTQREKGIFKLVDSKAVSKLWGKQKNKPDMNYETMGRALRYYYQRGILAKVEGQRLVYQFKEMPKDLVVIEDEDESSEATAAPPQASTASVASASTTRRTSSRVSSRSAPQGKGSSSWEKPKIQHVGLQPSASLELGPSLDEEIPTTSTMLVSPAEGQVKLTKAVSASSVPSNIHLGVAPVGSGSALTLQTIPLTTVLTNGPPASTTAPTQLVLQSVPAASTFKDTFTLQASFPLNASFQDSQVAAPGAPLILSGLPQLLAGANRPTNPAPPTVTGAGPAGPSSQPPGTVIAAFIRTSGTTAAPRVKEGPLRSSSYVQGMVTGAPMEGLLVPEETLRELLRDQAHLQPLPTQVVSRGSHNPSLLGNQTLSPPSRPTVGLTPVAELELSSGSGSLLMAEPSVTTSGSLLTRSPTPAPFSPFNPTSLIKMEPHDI
# Method in brief: as §1
# ELK4 = target: T9, ELK4 (Homo sapiens, UniProt P28324-2 1-405); conditions: protein: recombinant; tags: N-terminal GST; dsDNA, one strand shown
# T9 sequence: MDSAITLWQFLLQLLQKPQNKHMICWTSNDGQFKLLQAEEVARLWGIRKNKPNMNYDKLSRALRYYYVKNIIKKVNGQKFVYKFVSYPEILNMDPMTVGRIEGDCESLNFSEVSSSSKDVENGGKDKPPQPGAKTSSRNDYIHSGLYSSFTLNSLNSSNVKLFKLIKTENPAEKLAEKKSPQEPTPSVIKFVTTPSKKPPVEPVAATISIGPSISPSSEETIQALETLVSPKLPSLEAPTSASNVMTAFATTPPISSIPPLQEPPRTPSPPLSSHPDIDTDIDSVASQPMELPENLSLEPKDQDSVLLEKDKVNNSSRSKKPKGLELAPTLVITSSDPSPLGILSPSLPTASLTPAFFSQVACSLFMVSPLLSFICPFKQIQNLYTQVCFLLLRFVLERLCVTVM
# Method in brief: as §1
# ETV2 = target: T10, ETV2 (Homo sapiens, UniProt O00321 1-342); conditions: protein: recombinant; tags: N-terminal GST; dsDNA, one strand shown
# T10 sequence: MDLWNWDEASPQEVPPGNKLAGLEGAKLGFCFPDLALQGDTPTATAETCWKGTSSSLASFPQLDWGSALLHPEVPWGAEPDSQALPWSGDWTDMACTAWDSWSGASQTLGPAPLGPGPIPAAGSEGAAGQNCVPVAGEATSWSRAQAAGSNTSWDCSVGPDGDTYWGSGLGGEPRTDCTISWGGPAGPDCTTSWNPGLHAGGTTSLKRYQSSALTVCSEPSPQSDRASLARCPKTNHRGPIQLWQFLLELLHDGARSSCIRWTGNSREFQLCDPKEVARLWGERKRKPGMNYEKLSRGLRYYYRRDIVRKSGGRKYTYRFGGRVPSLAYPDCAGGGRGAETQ
# Method in brief: as §1
# ELF3 = target: T11, ELF3 (Homo sapiens, UniProt P78545 1-371); conditions: protein: recombinant; tags: N-terminal GST; dsDNA, one strand shown
# T11 sequence: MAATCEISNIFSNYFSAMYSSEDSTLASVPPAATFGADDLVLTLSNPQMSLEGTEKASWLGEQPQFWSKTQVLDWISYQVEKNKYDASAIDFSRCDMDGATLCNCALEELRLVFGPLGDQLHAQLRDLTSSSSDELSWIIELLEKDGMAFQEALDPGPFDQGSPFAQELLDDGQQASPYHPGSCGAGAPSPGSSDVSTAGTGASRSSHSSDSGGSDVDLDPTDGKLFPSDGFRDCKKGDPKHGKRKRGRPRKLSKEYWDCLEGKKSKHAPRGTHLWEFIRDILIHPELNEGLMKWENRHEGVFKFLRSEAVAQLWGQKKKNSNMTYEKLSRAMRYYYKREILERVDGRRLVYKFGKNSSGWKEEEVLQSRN
# Method in brief: as §1
# CRX = CRX (Homo sapiens, UniProt O43186 1-299); conditions: protein: recombinant; tags: N-terminal GST; dsDNA, one strand shown
# Chain of CRX (O43186 whole entry): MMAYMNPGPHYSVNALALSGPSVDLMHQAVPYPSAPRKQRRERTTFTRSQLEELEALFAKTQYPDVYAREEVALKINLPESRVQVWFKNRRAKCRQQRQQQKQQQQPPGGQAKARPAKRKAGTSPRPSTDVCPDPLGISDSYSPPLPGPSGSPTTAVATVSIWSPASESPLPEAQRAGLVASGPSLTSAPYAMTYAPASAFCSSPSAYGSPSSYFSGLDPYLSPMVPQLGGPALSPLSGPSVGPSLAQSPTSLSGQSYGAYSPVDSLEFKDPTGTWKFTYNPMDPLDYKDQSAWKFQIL
# Method in brief: as §1
# ETV1 = ETV1 (Homo sapiens, UniProt P50549 1-477); conditions: protein: recombinant; tags: N-terminal GST; dsDNA, one strand shown
# Chain of ETV1 (P50549 whole entry): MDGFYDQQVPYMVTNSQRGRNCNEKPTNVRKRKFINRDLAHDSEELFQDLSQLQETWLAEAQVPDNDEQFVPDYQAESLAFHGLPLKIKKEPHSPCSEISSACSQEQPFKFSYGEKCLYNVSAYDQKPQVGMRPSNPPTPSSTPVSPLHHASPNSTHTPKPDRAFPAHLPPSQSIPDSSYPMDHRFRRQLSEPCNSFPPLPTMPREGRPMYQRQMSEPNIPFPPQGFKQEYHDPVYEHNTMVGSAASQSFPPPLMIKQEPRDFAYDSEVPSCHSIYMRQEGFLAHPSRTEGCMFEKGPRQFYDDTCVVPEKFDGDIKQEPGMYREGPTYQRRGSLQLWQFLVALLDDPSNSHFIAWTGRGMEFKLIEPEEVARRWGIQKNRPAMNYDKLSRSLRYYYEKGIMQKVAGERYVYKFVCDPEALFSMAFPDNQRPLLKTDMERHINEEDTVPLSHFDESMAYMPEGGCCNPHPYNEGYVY
# Method in brief: as §1
sequence,measurement,setting,value
CCCGTT,binding signal,FLI1,"1.17 fold enrichment (6-mer frequency, TF over GST control)"
same,binding signal,ELK1,"1.08 fold enrichment (6-mer frequency, TF over GST control)"
same,binding signal,GABPA,"1.21 fold enrichment (6-mer frequency, TF over GST control)"
same,binding signal,ERG,"1.26 fold enrichment (6-mer frequency, TF over GST control)"
same,binding signal,ELF1,"1.12 fold enrichment (6-mer frequency, TF over GST control)"
same,binding signal,EHF,"1.15 fold enrichment (6-mer frequency, TF over GST control)"
same,binding signal,SPI1,"1.28 fold enrichment (6-mer frequency, TF over GST control)"
same,binding signal,SPIB,"1.19 fold enrichment (6-mer frequency, TF over GST control)"
same,binding signal,ELK3,"1.18 fold enrichment (6-mer frequency, TF over GST control)"
same,binding signal,FEV,"1.13 fold enrichment (6-mer frequency, TF over GST control)"
same,binding signal,ETV5,"1.21 fold enrichment (6-mer frequency, TF over GST control)"
same,binding signal,HSF1,"1.03 fold enrichment (6-mer frequency, TF over GST control)"
same,binding signal,SPIC,"1.07 fold enrichment (6-mer frequency, TF over GST control)"
same,binding signal,ELF4,"1.15 fold enrichment (6-mer frequency, TF over GST control)"
same,binding signal,ELK4,"1.06 fold enrichment (6-mer frequency, TF over GST control)"
same,binding signal,ETV2,"1.18 fold enrichment (6-mer frequency, TF over GST control)"
same,binding signal,ELF3,"1.26 fold enrichment (6-mer frequency, TF over GST control)"
same,binding signal,CRX,"1.02 fold enrichment (6-mer frequency, TF over GST control)"
same,binding signal,ETV1,"1.03 fold enrichment (6-mer frequency, TF over GST control)"
